Structures are written as SMILES. Unmarked numbers belong to inactive results. Results filed as inconclusive are left out. Active and inactive are the calls of the source. Calls follow the shape of the dose curve; as a rule, active = well fitted curve in the direction sought with a large enough effect; inconclusive = small, poorly fitted or top-dose-only effect, or another doubt; inactive = no such curve, though single readings can be large; an effect the other way counts as inactive or inconclusive.

A short description of assay [1]: Confirmatory screen NINDS Rhodamine qHTS for Zika virus inhibitors (AID 1347161). Also: potency is read from the fitted curve at half-maximal effect; nearly all actives have a fitted effect of over 60% in size. Put shortly:
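Enzyme (25 nM, linked NS2B-NS3) was preincubated 15 min with compound in 10 mM Tris-HCl pH 8.0, 0.01% Tween 20. Rhodamine110 substrate (1.5 microM) was then added and fluorescence read at start and after 15 min.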
A general note: qHTS replaces the single test concentration by a dilution series.

The subject of assay [2] is Zika virus NS2B-NS3 protease (linked). Kind of assay: 384 well plate NINDS AMC confirmatory qHTS for Zika virus inhibitors (AID 1347163). Also: potency is read from the fitted curve at half-maximal effect; nearly all actives have a fitted effect of over 50% in size. The method, boiled down:
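Enzyme (5, 30 or 60 nM final) first met test compounds for ~15 min. The AMC-tagged peptide Ac-VKTGKR-AMC followed at 30 microM. Fluorescence was then recorded at 25 min and scaled against no-enzyme and no-inhibitor wells.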

Assay [3] is described as follows: Tertiary RLuc qRT-PCR qHTS assay for Zika virus inhibitors (AID 1347169). Also: nearly all actives have a fitted effect of over 55% in size. Also: potency is read from the fitted curve at half-maximal effect. As to activity change, negative = inhibition: top concentration of the series differs between compounds; % is scaled to controls: 0 for no effect and ±100 for the full control effect. The method, boiled down: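 Vero cells (1,000/well) infected with recombinant ZIKV-RLuc (Cambodian) at MOI 1-2 after compound addition, 48-72 hrs at 37 degrees C. Live-cell Renilla luciferase substrate added; luminescence read after 1-1.5 hrs.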
(Quantitative PCR measures a nucleic acid by following its amplification.)

A short description of assay [4]: qHTS to identify inhibitors of the type 1 interferon - major histocompatibility complex class I in skeletal muscle: primary screen against the NCATS Pharmaceutical Collection (AID 1347407).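 Also: luminescence of HiBiT knocked into endogenous HLA-B as interferon-induced MHC class I level.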 Also: potency is read from the fitted curve at half-maximal effect. The method, boiled down:
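Immortalized human myoblasts (C25cl48) with HiBiT knocked into endogenous HLA-B*08:01 were stimulated with 4.0 ng/ml IFN-beta and treated with compounds ([…] top 46 uM) for 24 hrs at 37 C. HiBiT lytic luminescence read.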

For assay [5], the target named is Protein phosphatase 1D (Homo sapiens) (UniProt O15297). Put plainly: RapidFire Mass Spectrometry qHTS Assay for Modulators of WT P53-Induced Phosphatase 1 (WIP1) (AID 1347424).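 Also: amount of dephosphorylated VEPPL-S-QETFS peptide product formed by WIP1; series mostly up to about 63 µM; plate controls were DMSO wells for no effect and GSK830371 inhibitor control at 10 µM for full effect.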 Put shortly: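 Mass-spectrometric measurement of dephosphorylated peptide after a 5 min room-temperature reaction of 10 nM WIP1 with 2 uM phosphopeptide, following 1 h compound preincubation in 30 mM MgCl2 buffer.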

Assay [6] is described as follows: Primary qHTS for inhibitors of La Crosse Virus (LACV) - induced cell death in SH-SY5Y cells (AID 1508616).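 Also: top concentration of the series differs between compounds; 0% = infected DMSO wells and 100% = uninfected DMSO wells; higher means more rescue of cells from virus-induced death.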 The method, boiled down: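 Cytopathicity rescue screen: compounds pinned onto SH-SY5Y cells, which are then infected with LACV (MOI 0.01) and held 6 days at 37C. Percent activity is scaled between infected DMSO control and uninfected DMSO control.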
A short description of assay [7]: Vero cells viability qHTS for Zika virus inhibitors (AID 1347167). Also: % is scaled to controls: 0 for no effect and ±100 for the full control effect. The method, boiled down:
(§1)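 To flag cytotoxic protease inhibitors, viability is measured by ATP-dependent luminescence (CellTiter Glo) after cells attached overnight receive compound for 24 to 48 hours in DMEM with 4% FBS.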

Assay [8] is described as follows: HepG2 cells viability qHTS for Zika virus inhibitors (AID 1347168). Also: potency is read from the fitted curve at half-maximal effect. Put shortly:
as §1

Assay [9] addresses Protein phosphatase 1D (Homo sapiens) (UniProt O15297). Put plainly: Rhodamine-PBP qHTS Assay for Modulators of WT P53-Induced Phosphatase 1 (WIP1) (AID 1347425). Also: % of control where 0% means no effect. The method, boiled down:
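Steps: enzyme with Rh-PBP sensor and compounds, room-temperature incubation of 1 hr, baseline read, addition of VEPPL-pS-QETFS (10 uM final), kinetic fluorescence reads at 525/598 nm. Activity equals final minus baseline signal.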

A short description of assay [10]: qHTS to identify inhibitors of the type 1 interferon - major histocompatibility complex class I in skeletal muscle: primary screen against the NCATS Mechanism Interrogation Plate v5.0 (MIPE) Libary (AID 1347411).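 Also: plate controls were vehicle for no effect and reference inhibitor for full effect; nearly all actives have a fitted effect of over 65% in size.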 The method, boiled down:
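HLA-B HiBit myoblasts, dexamethasone-free medium + 4 ng/ml IFN-b, 24 h compound, 11-pt 1:3 from 46 uM final. Readout: Nano-Glo HiBiT lytic luminescence after 10 min lysis, RT.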

Assay [11] concerns the target Lysine-specific demethylase 5B (Homo sapiens) (UniProt Q9UGL1). Kind of assay: Optimization screen for KDM5B Histone Demethylases FDH coupled qHTS against the LOPAC library (AID 1347166). Also: 0% is about no effect. The method, boiled down:
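KDM5BDeltaAP (200nM final) in 50mM HEPES pH 7.5, 0.01% Tween-20 was preincubated with compound for 10 min at room temperature. A substrate mix of 12.5uM H3K4Me3, 25uM a-ketoglutarate, ascorbate, Fe2+, NAD+ and formaldehyde dehydrogenase was then added. NADH fluorescence (340/450 nm) was read initially and after 30 min.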

A short description of assay [12]: qHTS to identify inhibitors of the type 1 interferon - major histocompatibility complex class I in skeletal muscle: primary screen against the NCATS LOPAC collection (AID 1347405).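 Also: lytic HiBiT luminescence reporting HLA-B protein level; % is scaled to controls: 0 for no effect and ±100 for the full control effect.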 Put shortly: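 HLA-B HiBiT myoblasts, IFN-b 4 ng/ml, dexamethasone-free medium; compounds 7-pt 1:4.3 titration, top 46 uM final; 24 h at 37 C; Nano-Glo HiBiT lytic reagent, 10 min RT, luminescence.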

The nature of assay [13]: qHTS for inhibitors of adenylyl cyclases using a fission yeast platform: a pilot screen against the NCATS LOPAC library (AID 1347410).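 Also: plate controls were DMSO vehicle for no effect and DPI positive control for full effect.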 The method, boiled down:
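S. pombe CHP2027 (AC9-GNAS-PDE4D2) carrying PKA-repressed fbp1-GFP, incubated 18 h at 30C in EMM with LOPAC compounds at up to 57 uM. GFP gain-of-signal read by laser scanning cytometry; DMSO negative control.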

Assay [14] can be described thus: Validation qHTS assay for inhibitors of Activation Induced Cytidine Deaminase (AID): UDG Counterscreen signal (AID 1347427). Also: 0% is about no effect. Put shortly: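 Fluorescence at 560 nm excitation, 665 nm emission reports UDG signal after 250 mM NaOH (2x) addition and 30 min. Enzymes (AID 1 uM, UDG 2 U/mL, at 4/3x) preincubated 10 min with compound, then 4 h with 4x 250 nM DJC20/DJC23 substrate at room temperature.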

For assay [15], the target named is Single-stranded DNA cytosine deaminase (Homo sapiens) (UniProt Q9GZX7). Put plainly: Validation qHTS assay for inhibitors of Activation Induced Cytidine Deaminase (AID): AID signal (AID 1347429). Also: % is scaled to controls: 0 for no effect and ±100 for the full control effect. The method, boiled down: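 AID+UDG coupled FRET deamination; cpds up to 114 uM final; DJC20/DJC23 substrate, 4 hr RT; NaOH stop, 30 min RT; read Ex 540/Em 590.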
Single-stranded DNA cytosine deaminase (Homo sapiens), sequence (Q9GZX7 whole entry, looked up): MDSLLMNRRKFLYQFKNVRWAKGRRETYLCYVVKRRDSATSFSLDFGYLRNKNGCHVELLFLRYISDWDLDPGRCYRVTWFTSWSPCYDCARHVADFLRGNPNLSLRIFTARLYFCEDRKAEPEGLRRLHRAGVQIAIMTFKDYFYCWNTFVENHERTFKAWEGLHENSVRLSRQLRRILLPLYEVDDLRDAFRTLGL

Protein phosphatase 1D (Homo sapiens), sequence (O15297 whole entry, looked up): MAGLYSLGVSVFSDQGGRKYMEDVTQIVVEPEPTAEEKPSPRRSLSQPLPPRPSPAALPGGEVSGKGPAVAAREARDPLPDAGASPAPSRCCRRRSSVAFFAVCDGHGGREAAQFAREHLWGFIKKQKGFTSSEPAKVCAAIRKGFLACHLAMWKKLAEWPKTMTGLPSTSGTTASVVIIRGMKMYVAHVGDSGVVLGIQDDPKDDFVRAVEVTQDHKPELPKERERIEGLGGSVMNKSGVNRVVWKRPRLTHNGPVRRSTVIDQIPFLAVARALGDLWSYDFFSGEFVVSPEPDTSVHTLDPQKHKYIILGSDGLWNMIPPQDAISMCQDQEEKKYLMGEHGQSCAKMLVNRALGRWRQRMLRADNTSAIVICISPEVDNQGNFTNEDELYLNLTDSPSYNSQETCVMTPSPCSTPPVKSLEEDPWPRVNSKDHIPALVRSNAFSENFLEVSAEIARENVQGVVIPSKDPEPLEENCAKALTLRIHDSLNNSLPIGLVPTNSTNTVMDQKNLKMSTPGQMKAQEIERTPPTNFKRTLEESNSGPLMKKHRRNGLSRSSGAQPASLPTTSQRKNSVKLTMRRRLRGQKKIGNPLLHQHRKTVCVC
Lysine-specific demethylase 5B (Homo sapiens), sequence (Q9UGL1 whole entry, looked up): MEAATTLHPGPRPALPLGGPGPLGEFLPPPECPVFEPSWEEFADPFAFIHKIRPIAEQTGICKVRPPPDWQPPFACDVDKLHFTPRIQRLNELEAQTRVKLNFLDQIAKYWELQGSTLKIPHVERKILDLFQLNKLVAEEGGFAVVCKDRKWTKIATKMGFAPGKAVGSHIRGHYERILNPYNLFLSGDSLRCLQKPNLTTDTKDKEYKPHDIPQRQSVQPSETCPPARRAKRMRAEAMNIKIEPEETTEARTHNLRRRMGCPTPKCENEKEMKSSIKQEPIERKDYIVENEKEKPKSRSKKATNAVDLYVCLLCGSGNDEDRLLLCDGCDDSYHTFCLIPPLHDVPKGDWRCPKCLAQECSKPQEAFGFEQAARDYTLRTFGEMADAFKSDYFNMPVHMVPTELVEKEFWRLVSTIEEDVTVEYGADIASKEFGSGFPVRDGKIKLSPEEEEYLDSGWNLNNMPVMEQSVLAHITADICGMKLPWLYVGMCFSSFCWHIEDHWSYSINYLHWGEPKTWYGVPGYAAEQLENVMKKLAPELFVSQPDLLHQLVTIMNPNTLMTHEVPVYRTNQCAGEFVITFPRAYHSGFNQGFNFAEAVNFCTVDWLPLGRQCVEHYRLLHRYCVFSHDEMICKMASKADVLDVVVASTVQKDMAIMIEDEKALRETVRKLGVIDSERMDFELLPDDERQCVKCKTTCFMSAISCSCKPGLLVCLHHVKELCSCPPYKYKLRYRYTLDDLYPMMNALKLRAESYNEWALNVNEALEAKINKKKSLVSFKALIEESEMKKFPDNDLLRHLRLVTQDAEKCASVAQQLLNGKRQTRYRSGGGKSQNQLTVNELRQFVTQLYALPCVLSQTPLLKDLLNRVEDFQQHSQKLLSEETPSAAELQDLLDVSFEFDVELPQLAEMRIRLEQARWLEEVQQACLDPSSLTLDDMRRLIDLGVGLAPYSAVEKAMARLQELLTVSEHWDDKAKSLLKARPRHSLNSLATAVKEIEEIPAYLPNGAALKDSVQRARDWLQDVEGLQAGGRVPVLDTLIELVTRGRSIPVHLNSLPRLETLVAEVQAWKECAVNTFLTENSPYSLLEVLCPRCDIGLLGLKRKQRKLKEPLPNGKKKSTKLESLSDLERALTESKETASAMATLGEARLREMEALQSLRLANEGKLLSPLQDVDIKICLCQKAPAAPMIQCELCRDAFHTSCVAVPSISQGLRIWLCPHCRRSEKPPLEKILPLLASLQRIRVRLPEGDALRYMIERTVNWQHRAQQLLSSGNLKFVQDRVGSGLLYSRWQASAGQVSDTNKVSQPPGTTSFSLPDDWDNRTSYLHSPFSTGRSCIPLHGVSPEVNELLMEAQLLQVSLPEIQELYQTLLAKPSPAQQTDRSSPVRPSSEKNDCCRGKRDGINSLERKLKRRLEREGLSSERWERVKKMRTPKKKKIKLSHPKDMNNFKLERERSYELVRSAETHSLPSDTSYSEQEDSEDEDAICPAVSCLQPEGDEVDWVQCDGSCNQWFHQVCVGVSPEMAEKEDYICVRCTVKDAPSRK

Take `CC(C)=CCOc1ccc(/C=C/C(=O)c2ccc(OCC=C(C)C)cc2OCC(=O)O)cc1`: the Potency in assay [1] is 6.31 µM (active); in assay [2], 39.8 µM (active). Besides, the activity change, negative = inhibition in assay [3] is 84.9% [at 5.25 µM]. The Potency result in assay [4] and in assay [5] was “inactive” in each case. Further, in assay [6], the outcome was inactive.
In the case of `O[C@@H](c1cc(C(F)(F)F)nc2c(C(F)(F)F)cccc12)[C@H]1CCCCN1`, the compound was called inactive in assay [7], in assay [9] and in assay [6]. Besides, the Potency in assay [8] was 20.8 µM (active); in assay [3], 9.3 µM (active). For the same compound, the Potency result in assay [5] was “inactive”.
`O=c1[nH]c(=O)n([C@H]2C[C@H](O)[C@@H](CO)O2)cc1F`: the Potency entry in assay [4] and in [10] was “inactive” throughout. For the same compound, in assay [9], the outcome was inactive.
Regarding `NCc1ccccc1Sc1ccccc1CO`, the Potency result in assay [4] and in [5] was “inactive” throughout. Besides, the compound was classed as inactive in assay [9].
On to `C[C@H]1O[C@@H](O[C@H]2CC[C@@]3(C)[C@H](CC[C@@H]4[C@@H]3C[C@@H](O)[C@]3(C)[C@@H](C5=CC(=O)OC5)CC[C@]43O)C2)C[C@H](O)[C@@H]1O[C@H]1C[C@H](O)[C@H](O[C@H]2C[C@H](O)[C@H](O[C@@H]3O[C@H](CO)[C@@H](O)[C@H](O)[C@H]3O)[C@@H](C)O2)[C@@H](C)O1`, for which the call in assay [7] and in [9] was inactive. Further, the Potency result in [8] and in assay [5] was “inactive” each time. The Potency in assay [3] was 0.415 µM (active); in [4], 0.528 µM (active).
Regarding `CC(=O)O[C@H]1C[C@@H]2CC[C@@H]3[C@H](CC[C@@]4(C)[C@H]3C[C@H]([N+]3(C)CCCCC3)[C@@H]4OC(C)=O)[C@@]2(C)C[C@@H]1N1CCCCC1`, the Potency entry in assay [4], in [10] and in assay [5] was “inactive” in each case. Moreover, the result in [9] was inactive.
For `NC(N)=NCc1cccc(I)c1`, the outcome in assay [11], in [12], in assay [13], in [14], in [15] and in assay [6] was inactive.
Take `C#C[C@]1(O)CC[C@H]2[C@@H]3[C@H](C)CC4=C(CCC(=O)C4)[C@H]3CC[C@@]21C`: the Potency result in [4], in assay [10] and in assay [5] was “inactive” each time. In addition, the result in [9] and in assay [6] was inactive.

Values taken from PubChem BioAssay (NCATS).
